Results published in PubChem BioAssay (NCATS).
Records with an inconclusive call do not appear. Activity calls are given as the source filed them. Calls follow the shape of the dose curve; as a rule, active = well fitted inhibition curve with a large enough effect; inconclusive = small, poorly fitted or top-dose-only effect; inactive = flat fitted curve, though single readings scatter.

Experiments:
Experiment in all cases: qHTS profiling for inhibitors of Plasmodium falciparum proliferation (AID 504749); also: nearly all actives have a fitted effect of over 60% in size
Conditions in all cases: P. falciparum in erythrocytes, SYBR Green DNA, 72 h; series mostly up to 28.7 µM
CP256 = system: CP256
Method in brief: (§1)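 SYBR Green fluorescence (ex 485 nm, em 535 nm) reports parasite DNA after 72 h compound exposure of infected red cells at 0.3% parasitemia, 2.5% hematocrit; signal normalized to 0.29 uM artemisinin and vehicle wells.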

CP260 = system: CP260
Method in brief: as §1

CP262 = system: CP262
Method in brief: as §1

CP265 = system: CP265
Method in brief: as §1

CP266 = system: CP266
Method in brief: as §1

CP268 = system: CP268
Method in brief: as §1

CP269 = system: CP269
Method in brief: as §1

CP286 = system: CP286
Method in brief: as §1

CP291 = system: CP291
Method in brief: as §1

CP297 = system: CP297
Method in brief: as §1

CP305 = system: CP305
Method in brief: as §1

CP315 = system: CP315
Method in brief: as §1

CP325 = system: CP325
Method in brief: as §1

CP329 = system: CP329
Method in brief: as §1

CP335 = system: CP335
Method in brief: as §1

DFO2036 = system: DFO2036
Method in brief: as §1

DIV14 = system: DIV14
Method in brief: as §1

DIV17 = system: DIV17
Method in brief: as §1

DIV30 = system: DIV30
Method in brief: as §1

Dd2 = system: Dd2
Method in brief: as §1

Measured: Potency
Potency is read from the fitted curve at half-maximal effect.

CC(C)COC(=O)OCN1C(=O)CN(CCN2CC(=O)N(COC(=O)OCC(C)C)C(=O)C2)CC1=O
inactive: CP256 | CP260 | CP262 | CP265 | CP266 | CP268 | CP269 | CP286 | CP291 | CP297 | CP305 | CP315 | CP325 | CP329 | CP335 | DFO2036 | DIV14 | DIV17 | DIV30 | Dd2

Cc1cccn2c(=O)c(-c3nnn[nH]3)cnc12
inactive: CP256 | CP260 | CP262 | CP265 | CP266 | CP268 | CP269 | CP286 | CP291 | CP297 | CP305 | CP315 | CP325 | CP329 | CP335 | DFO2036 | DIV14 | DIV17 | DIV30 | Dd2

CCCn1c(=O)[nH]c(=O)c2[nH]cnc21
inactive: CP256 | CP260 | CP262 | CP265 | CP266 | CP268 | CP269 | CP286 | CP291 | CP297 | CP305 | CP315 | CP325 | CP329 | CP335 | DFO2036 | DIV14 | DIV17 | DIV30 | Dd2

CCOc1ccc(NC(=O)CC(C)O)cc1 (stereo unspecified)
inactive: CP256 | CP260 | CP262 | CP265 | CP266 | CP268 | CP269 | CP286 | CP291 | CP297 | CP305 | CP315 | CP325 | CP329 | CP335 | DFO2036 | DIV14 | DIV17 | DIV30 | Dd2

NCCc1ccn[nH]1
inactive: CP256 | CP260 | CP262 | CP265 | CP266 | CP268 | CP269 | CP286 | CP291 | CP297 | CP305 | CP315 | CP325 | CP329 | CP335 | DFO2036 | DIV14 | DIV17 | DIV30 | Dd2

CCC(C(=O)OCCN(CC)CC)c1ccccc1 (stereo unspecified)
inactive: CP256 | CP260 | CP262 | CP265 | CP266 | CP268 | CP269 | CP286 | CP291 | CP297 | CP305 | CP315 | CP325 | CP329 | CP335 | DFO2036 | DIV14 | DIV17 | DIV30

CC[N+](CC)(CCNC(=O)C(=O)NCC[N+](CC)(CC)Cc1ccccc1Cl)Cc1ccccc1Cl
active: CP256 0.398 µM | CP260 1.58 µM | CP262 0.849 µM | CP265 0.562 µM | CP266 2.69 µM | CP268 7.57 µM | CP269 4.78 µM | CP286 0.891 µM | CP291 6.75 µM | CP297 2.69 µM | CP305 3.01 µM | CP315 3.79 µM | CP325 3.38 µM | CP329 2.39 µM | CP335 2.69 µM | DFO2036 1.78 µM | DIV14 4.26 µM | DIV17 4.78 µM | DIV30 6.01 µM | Dd2 2.51 µM

NCCC(O)(P(=O)(O)O)P(=O)(O)O
inactive: CP256 | CP260 | CP262 | CP265 | CP266 | CP268 | CP269 | CP286 | CP291 | CP297 | CP305 | CP315 | CP325 | CP329 | CP335 | DFO2036 | DIV14 | DIV17 | DIV30 | Dd2

CCCCC1=NC2(CCCC2)C(=O)N1Cc1ccc(-c2ccccc2-c2nn[nH]n2)cc1
inactive: CP256 | CP260 | CP262 | CP265 | CP266 | CP268 | CP269 | CP286 | CP291 | CP297 | CP305 | CP315 | CP325 | CP329 | CP335 | DFO2036 | DIV17 | DIV30 | Dd2

C[C@H]1C[C@H]2[C@@H]3CCC4=CC(=O)C=C[C@]4(C)[C@@]3(Cl)[C@@H](O)C[C@]2(C)[C@@]1(O)C(=O)CO
inactive: CP256 | CP260 | CP262 | CP265 | CP266 | CP268 | CP269 | CP286 | CP291 | CP297 | CP305 | CP315 | CP325 | CP329 | CP335 | DFO2036 | DIV14 | DIV17 | Dd2

CC(O)C(=O)O (stereo unspecified)
inactive: CP256 | CP260 | CP262 | CP265 | CP266 | CP268 | CP269 | CP286 | CP291 | CP297 | CP305 | CP315 | CP325 | CP329 | DFO2036 | DIV14 | DIV17 | DIV30 | Dd2

N[C@H](Cc1c[nH]c2ccccc12)C(=O)O
inactive: CP256 | CP260 | CP262 | CP265 | CP266 | CP268 | CP269 | CP286 | CP291 | CP297 | CP305 | CP315 | CP325 | CP329 | DFO2036 | DIV14 | DIV17 | DIV30

CCCCCCCCCCCCCCCCCC(=O)OCC(O)CO (stereo unspecified)
inactive: CP256 | CP260 | CP262 | CP265 | CP266 | CP268 | CP269 | CP286 | CP291 | CP297 | CP305 | CP315 | CP325 | CP329 | DFO2036 | DIV14 | DIV17 | Dd2

CC(C)(C(=O)c1cccnc1)c1cccnc1
inactive: CP256 | CP260 | CP262 | CP265 | CP266 | CP268 | CP269 | CP286 | CP291 | CP297 | CP305 | CP315 | CP325 | CP329 | CP335 | DFO2036 | DIV14 | DIV17 | DIV30 | Dd2

C[C@]12CC[C@@H]3c4ccc(O)cc4CC[C@H]3[C@@H]1CC[C@@H]2O
inactive: CP256 | CP260 | CP262 | CP265 | CP266 | CP268 | CP269 | CP286 | CP291 | CP297 | CP305 | CP315 | CP325 | CP329 | CP335 | DFO2036 | DIV14 | DIV17 | DIV30 | Dd2

COc1ccc(C2C(=O)c3ccccc3C2=O)cc1
inactive: CP256 | CP260 | CP262 | CP265 | CP266 | CP268 | CP269 | CP286 | CP291 | CP297 | CP305 | CP315 | CP325 | CP329 | CP335 | DFO2036 | DIV17 | DIV30 | Dd2

O=C(O)CCCCC(=O)O
inactive: CP256 | CP260 | CP262 | CP265 | CP266 | CP268 | CP269 | CP286 | CP291 | CP297 | CP305 | CP315 | CP325 | CP329 | DFO2036 | DIV14 | DIV17 | DIV30 | Dd2

O=c1ccc2ccccc2o1
inactive: CP256 | CP260 | CP262 | CP265 | CP266 | CP268 | CP269 | CP286 | CP291 | CP297 | CP305 | CP315 | CP325 | CP329 | CP335 | DFO2036 | DIV14 | DIV17 | DIV30 | Dd2

CCCCOc1ccc(OCCCN2CCOCC2)cc1
inactive: CP256 | CP260 | CP262 | CP265 | CP266 | CP268 | CP269 | CP286 | CP291 | CP297 | CP305 | CP315 | CP325 | CP329 | DFO2036 | DIV14 | DIV17 | DIV30 | Dd2

CN1C(CCl)Nc2cc(Cl)c(S(N)(=O)=O)cc2S1(=O)=O (stereo unspecified)
inactive: CP256 | CP260 | CP262 | CP265 | CP266 | CP268 | CP269 | CP286 | CP291 | CP297 | CP305 | CP315 | CP325 | CP329 | CP335 | DFO2036 | DIV14 | DIV17 | DIV30 | Dd2

CN1C2CCC1CC(OC(=O)c1c[nH]c3ccccc13)C2 (stereo unspecified)
inactive: CP256 | CP260 | CP262 | CP265 | CP266 | CP268 | CP269 | CP286 | CP291 | CP297 | CP305 | CP315 | CP325 | CP329 | CP335 | DFO2036 | DIV17 | DIV30 | Dd2

COc1cc(OC)cc(OC)c1
inactive: CP256 | CP260 | CP262 | CP265 | CP266 | CP268 | CP269 | CP286 | CP291 | CP297 | CP305 | CP315 | CP325 | CP329 | CP335 | DFO2036 | DIV14 | DIV17 | DIV30 | Dd2

NCCCC[C@H](N[C@@H](CCc1ccccc1)C(=O)O)C(=O)N1CCC[C@H]1C(=O)O
inactive: CP256 | CP260 | CP262 | CP265 | CP266 | CP268 | CP269 | CP286 | CP291 | CP297 | CP305 | CP315 | CP325 | CP329 | CP335 | DFO2036 | DIV14 | DIV17 | DIV30 | Dd2

O=C1OC(c2ccc(O)cc2)(c2ccc(O)cc2)c2ccccc21
inactive: CP256 | CP260 | CP262 | CP265 | CP266 | CP268 | CP269 | CP286 | CP291 | CP297 | CP305 | CP315 | CP325 | CP329 | CP335 | DFO2036 | DIV14 | DIV17 | Dd2

CN=C(NC#N)NCCSCc1csc(N=C(N)N)n1
inactive: CP256 | CP260 | CP262 | CP265 | CP266 | CP268 | CP269 | CP286 | CP291 | CP297 | CP305 | CP315 | CP325 | CP329 | CP335 | DFO2036 | DIV14 | DIV17 | DIV30 | Dd2

C=CCc1ccc(O)c(OC)c1
inactive: CP256 | CP260 | CP262 | CP265 | CP266 | CP268 | CP269 | CP286 | CP291 | CP297 | CP305 | CP315 | CP325 | CP329 | CP335 | DFO2036 | DIV14 | DIV17 | DIV30 | Dd2

CC1=C(C(=O)OC(C)C)C(c2cccc([N+](=O)[O-])c2)C(C(=O)OC2CN(C(c3ccccc3)c3ccccc3)C2)=C(N)N1 (stereo unspecified)
active: CP256 4.47 µM | CP260 6.31 µM | CP262 12 µM | CP265 7.94 µM | CP266 9.53 µM | CP268 9.53 µM | CP269 8.49 µM | CP286 5.01 µM | CP291 8.49 µM | CP297 13.5 µM | CP305 7.57 µM | CP315 13.5 µM | CP325 6.01 µM | CP329 6.01 µM | CP335 4.78 µM | DFO2036 7.08 µM | DIV14 7.57 µM | DIV17 9.53 µM | Dd2 11.2 µM
